Measurements from ChEMBL document CHEMBL3988442, “University of Dundee, Small-Polar-MMV Screening Library” (2021).
For some assays here: Results with a measured potency or affinity are listed apart.

Legend:
Design in all cases: scale not given: direction of the effect not stated beside the values
[1] = target: Protein translocase subunit SecA (Escherichia coli (strain K12)) (UniProt P10408); test: Assay to Identify E. coli SecA ATPase Inhibitors; format: functional; details: 30 µM
[2] = target: T1, Ubiquitin-activating enzyme e1, putative (Leishmania donovani (strain BPK282A1)) (UniProt E9BSI1); test: Leishmania donovani Ubiquitin Activating Enzyme (LdE1); format: functional; details: 30 µM
T1 sequence (whole entry): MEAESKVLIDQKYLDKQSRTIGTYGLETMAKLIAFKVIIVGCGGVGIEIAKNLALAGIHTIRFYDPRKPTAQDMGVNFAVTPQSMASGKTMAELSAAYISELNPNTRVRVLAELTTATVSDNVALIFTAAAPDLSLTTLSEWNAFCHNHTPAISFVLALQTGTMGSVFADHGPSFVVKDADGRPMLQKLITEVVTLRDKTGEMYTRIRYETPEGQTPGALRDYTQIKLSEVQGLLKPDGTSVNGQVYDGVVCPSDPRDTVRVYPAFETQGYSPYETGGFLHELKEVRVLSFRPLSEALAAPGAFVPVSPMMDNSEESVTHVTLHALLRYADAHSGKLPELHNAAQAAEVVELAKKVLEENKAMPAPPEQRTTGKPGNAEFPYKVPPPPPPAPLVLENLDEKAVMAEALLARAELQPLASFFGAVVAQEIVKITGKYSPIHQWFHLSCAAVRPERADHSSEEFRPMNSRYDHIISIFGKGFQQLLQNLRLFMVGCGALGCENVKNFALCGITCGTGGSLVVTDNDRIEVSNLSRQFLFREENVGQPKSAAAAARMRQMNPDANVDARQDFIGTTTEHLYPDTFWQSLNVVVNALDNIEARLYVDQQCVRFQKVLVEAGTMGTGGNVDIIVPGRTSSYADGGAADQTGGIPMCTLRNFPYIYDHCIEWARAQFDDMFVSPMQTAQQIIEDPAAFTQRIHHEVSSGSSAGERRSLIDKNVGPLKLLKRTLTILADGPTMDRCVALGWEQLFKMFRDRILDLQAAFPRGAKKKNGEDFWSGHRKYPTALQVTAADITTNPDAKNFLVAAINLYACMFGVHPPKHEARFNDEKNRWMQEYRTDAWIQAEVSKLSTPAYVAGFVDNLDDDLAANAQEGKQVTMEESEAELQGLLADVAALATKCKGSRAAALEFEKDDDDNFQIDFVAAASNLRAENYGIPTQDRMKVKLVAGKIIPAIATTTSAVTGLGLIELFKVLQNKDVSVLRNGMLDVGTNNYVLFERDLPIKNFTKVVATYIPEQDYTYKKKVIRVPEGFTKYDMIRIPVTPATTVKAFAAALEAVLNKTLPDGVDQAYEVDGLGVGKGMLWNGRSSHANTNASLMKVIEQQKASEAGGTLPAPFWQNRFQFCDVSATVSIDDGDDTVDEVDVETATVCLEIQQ

[3] = target: AMP-activated protein kinase, AMPK (Homo sapiens) (UniProt P54646+O43741+P54619+Q9UGJ0+Q9Y478+Q13131+Q9UGI9); test: AMP-dependent Kinase enzyme assay. An in vitro enzyme assay that detects ADP turnover that is directly proportional to AMPK activity. This uses naive AMPK that is activated during the assay with MK-8722; format: functional; details: 30 µM
[4] = target: Sialic acid-binding Ig-like lectin 9 (Homo sapiens) (UniProt Q9Y336); test: Hs-Siglec9 ALPHAscreen SOP 20170721; details: 10 µM
Chain of Sialic acid-binding Ig-like lectin 9 (Homo sapiens) (Q9Y336 whole entry): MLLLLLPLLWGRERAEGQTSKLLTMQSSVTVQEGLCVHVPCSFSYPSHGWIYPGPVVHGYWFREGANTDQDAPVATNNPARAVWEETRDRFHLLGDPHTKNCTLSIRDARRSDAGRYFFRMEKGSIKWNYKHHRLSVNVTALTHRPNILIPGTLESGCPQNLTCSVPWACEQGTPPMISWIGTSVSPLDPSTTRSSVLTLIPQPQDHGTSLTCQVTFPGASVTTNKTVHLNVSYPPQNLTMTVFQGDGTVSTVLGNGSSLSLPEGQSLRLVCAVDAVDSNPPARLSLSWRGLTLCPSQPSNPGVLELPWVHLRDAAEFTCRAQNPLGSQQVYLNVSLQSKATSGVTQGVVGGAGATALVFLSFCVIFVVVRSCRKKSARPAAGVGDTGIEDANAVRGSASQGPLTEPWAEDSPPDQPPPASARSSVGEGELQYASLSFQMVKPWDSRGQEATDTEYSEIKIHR

Trypanosoma cruzi = test: Trypanosoma cruzi phosphomannomutase and mannose-1-phosphate guanylyltransferase assay; format: functional; details: 10 µM
[5] = target: T2, Arginase-2, mitochondrial (Homo sapiens) (UniProt P78540); test: in vitro enzyme assay to detect the production of urea directly proportional to the activity of Arginase II; format: functional; details: 33.3 µM; further: in the data most compounds retested in dose-response had high values
T2 sequence (whole entry): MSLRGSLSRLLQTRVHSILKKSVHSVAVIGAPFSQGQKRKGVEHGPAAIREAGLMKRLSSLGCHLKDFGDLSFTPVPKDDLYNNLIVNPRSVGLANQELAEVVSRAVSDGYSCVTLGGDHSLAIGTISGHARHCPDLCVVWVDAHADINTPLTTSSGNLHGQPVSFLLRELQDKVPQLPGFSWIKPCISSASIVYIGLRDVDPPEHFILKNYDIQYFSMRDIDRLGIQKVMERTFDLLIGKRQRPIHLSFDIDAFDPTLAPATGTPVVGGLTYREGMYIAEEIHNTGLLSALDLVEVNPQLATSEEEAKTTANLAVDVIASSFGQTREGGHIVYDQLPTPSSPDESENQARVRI

[6] = target: T3, Proteasome subunit beta (Trypanosoma cruzi) (UniProt O96673); test: Trypanosoma cruzi proteasome chymotrypsin-like activity (TcProtChymo) assay.; further: in the data most compounds retested in dose-response had high values; format: functional; details: 9.37 µM
T3 sequence (whole entry): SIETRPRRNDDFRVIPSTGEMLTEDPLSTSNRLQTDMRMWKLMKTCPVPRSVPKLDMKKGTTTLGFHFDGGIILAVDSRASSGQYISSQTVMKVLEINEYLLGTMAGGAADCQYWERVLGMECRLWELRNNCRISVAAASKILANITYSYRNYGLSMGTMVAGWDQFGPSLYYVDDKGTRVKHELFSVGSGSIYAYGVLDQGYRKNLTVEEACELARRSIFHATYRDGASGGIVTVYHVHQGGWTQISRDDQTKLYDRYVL

Homo sapiens = organism: Homo sapiens; test: To identify inhibition of the IFN signalling (Jak-Stat) pathway via expression of an eGFP reporter gene under the control of an IFN-stimulated response element (ISRE) containing MxA promoter.; format: functional; details: 30 µM
[7] = target: T4, Tyrosyl-tRNA synthetase, putative (Trypanosoma cruzi (strain CL Brener)) (UniProt Q4DSP6); test: Trypanosoma cruzi tyrosyl tRNA synthetase (TcYRS) _High Tyrosine SOP; format: functional; details: 30 µM; further: in the data most compounds retested in dose-response had high values
T4 sequence (whole entry): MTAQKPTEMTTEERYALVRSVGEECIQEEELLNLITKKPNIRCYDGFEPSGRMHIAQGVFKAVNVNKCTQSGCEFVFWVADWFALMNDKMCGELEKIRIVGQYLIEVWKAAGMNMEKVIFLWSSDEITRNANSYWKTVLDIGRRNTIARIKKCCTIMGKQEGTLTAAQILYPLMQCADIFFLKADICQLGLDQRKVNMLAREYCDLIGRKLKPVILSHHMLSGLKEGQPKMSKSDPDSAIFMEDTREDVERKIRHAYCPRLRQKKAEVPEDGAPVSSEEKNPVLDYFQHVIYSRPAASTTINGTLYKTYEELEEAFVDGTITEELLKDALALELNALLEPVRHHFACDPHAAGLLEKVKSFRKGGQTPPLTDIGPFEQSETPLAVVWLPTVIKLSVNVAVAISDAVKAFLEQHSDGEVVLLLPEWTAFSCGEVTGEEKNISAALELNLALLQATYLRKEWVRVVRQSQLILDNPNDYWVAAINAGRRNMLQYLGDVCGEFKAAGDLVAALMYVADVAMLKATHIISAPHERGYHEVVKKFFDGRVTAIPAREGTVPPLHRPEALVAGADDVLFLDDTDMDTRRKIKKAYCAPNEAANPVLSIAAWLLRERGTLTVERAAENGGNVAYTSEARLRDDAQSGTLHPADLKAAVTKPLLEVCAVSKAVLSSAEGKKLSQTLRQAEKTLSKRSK

[8] = target: T4, Tyrosyl-tRNA synthetase, putative (Trypanosoma cruzi (strain CL Brener)); test: Trypanosoma cruzi tyrosyl tRNA synthetase (TcYRS) SOP; format: functional; details: 30 µM
[9] = target: Chromo domain-containing protein 1 (Saccharomyces cerevisiae (strain ATCC 204508 / S288c) (Baker's yeast)) (UniProt P32657); test: ScCHD-1 Enzyme Inhibition Assay; format: functional; details: 30 µM; further: in the data most compounds retested in dose-response had high values
Chain of Chromo domain-containing protein 1 (Saccharomyces cerevisiae (strain ATCC 204508 / S288c) (Baker's yeast)) (P32657 whole entry, the tested form may be a part): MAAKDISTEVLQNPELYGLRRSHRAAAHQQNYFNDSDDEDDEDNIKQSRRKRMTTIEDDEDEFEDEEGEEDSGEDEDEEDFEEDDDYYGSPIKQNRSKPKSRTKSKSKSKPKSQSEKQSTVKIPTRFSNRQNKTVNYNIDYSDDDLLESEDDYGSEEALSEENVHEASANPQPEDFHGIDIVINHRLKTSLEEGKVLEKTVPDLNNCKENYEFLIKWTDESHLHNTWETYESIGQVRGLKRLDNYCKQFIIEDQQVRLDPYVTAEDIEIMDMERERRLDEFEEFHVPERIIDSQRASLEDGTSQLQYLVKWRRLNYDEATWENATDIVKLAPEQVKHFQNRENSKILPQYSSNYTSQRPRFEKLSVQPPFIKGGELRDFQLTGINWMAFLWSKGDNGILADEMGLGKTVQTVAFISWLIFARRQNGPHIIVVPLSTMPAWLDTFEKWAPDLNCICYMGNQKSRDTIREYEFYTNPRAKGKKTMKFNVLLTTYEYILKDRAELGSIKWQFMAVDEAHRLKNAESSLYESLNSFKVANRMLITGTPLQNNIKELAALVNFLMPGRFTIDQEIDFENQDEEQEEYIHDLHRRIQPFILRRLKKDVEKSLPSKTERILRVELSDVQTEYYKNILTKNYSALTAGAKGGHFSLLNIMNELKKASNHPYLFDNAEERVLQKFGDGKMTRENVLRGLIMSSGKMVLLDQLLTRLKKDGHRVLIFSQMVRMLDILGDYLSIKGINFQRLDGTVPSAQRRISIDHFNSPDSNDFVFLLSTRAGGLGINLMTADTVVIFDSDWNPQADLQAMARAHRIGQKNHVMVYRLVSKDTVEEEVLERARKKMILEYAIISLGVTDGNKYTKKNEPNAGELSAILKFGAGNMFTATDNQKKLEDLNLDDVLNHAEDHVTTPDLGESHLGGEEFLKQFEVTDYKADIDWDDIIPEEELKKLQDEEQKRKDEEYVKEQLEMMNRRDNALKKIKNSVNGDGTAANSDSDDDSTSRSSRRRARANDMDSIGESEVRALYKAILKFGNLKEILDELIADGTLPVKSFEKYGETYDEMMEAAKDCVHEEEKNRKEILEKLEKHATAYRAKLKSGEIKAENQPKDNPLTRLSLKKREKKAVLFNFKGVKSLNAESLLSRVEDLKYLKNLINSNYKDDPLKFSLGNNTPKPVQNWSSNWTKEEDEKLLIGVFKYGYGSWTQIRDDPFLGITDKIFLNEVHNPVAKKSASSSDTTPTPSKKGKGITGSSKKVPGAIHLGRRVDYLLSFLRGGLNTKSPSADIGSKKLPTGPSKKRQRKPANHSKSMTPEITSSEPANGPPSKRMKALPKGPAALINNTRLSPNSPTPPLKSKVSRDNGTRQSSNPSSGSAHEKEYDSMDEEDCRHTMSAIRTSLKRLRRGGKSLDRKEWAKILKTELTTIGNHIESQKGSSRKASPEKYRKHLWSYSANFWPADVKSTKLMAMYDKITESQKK

Chain of Protein translocase subunit SecA (Escherichia coli (strain K12)) (P10408 whole entry): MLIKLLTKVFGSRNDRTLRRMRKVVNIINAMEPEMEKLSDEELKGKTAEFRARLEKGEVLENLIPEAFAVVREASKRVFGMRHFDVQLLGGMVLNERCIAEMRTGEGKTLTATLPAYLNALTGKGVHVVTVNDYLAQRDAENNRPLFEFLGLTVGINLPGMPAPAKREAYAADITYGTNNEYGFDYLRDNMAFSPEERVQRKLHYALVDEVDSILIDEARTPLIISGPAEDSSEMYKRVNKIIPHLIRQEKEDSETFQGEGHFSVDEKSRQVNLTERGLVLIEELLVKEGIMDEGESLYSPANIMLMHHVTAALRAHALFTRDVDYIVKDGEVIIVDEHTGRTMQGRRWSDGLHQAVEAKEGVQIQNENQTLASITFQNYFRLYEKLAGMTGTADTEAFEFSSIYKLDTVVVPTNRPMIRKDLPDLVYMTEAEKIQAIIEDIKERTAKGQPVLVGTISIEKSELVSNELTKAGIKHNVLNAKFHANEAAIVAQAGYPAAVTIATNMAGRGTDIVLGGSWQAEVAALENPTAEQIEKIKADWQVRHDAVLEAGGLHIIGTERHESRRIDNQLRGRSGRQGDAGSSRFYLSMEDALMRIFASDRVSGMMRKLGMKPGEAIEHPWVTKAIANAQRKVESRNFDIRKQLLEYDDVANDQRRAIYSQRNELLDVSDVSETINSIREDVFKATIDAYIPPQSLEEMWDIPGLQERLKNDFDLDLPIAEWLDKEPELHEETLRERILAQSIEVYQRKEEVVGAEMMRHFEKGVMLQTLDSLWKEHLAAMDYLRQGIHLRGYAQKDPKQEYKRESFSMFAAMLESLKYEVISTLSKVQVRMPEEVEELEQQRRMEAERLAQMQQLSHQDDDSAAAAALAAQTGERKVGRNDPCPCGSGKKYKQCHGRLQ

Compound | Percent Effect [1] [%] | Percent Effect [2] [%] | Percent Effect [3] [%] | Percent Effect [4] [%] | Percent Effect (Trypanosoma cruzi) [%] | Percent Effect [5] [%] | Percent Effect [6] [%] | Percent Effect (Homo sapiens) [%] | Percent Effect [7] [%] | Percent Effect [8] [%] | Percent Effect [9] [%]
c1ccc(CN2CCCC(c3nccnc3-n3ccnc3)C2)cc1 (configuration not stated) | -1.15 | 10.7 | 4.45 | -1.75 | 0.591 | -0.233 | 14.5 | 7.14 | 5.32 | 6.41 | -0.742
Cn1nc(COc2cccnc2)c2c1CCN(c1cnccn1)C2 | -4.47 | 13.5 | -0.741 | 2.04 | 0.293 | 14.3 | 26.2 | 4.97 | 5.41 | 12.8 | -3.43
COc1cccc(OCCNCc2c(C)nn(C)c2N(C)C)c1 | -5.35 | 5.26 | -9.94 | 10.1 | 1.5 | 1.92 | 7.69 | -12 | 4.41 | 19.5 | -8.18
CN(C)S(=O)(=O)N1CCC(Oc2cnccn2)CC1 | -5.97 | 13 | -2.04 | 3.81 | 1.28 | -1.94 | 20.2 | 6.27 | 4.23 | 14.1 | -9.34
O=C(C1CCOCC1)N1C[C@@H]2[C@@H](C1)OCC(=O)N2CC1CC1 | -1.53 | -192 | 0.601 | -6.86 | -19.1 | 0.319 | 19.2 | -0.484 | -222 | -451 | -3.21
CCCc1nnsc1C(=O)NCC1CCN(c2ccccn2)CC1 | -0.329 | 11 | -5.48 | 2.44 | 4.5 | 11.8 | 21.3 | 25.2 | 5.38 | 20 | -6.53
CCc1csc(CCNC(=O)C2CC(=O)N(C(C)C)C2)n1 (configuration not stated) | -2.98 | 15.6 | -6.03 | 4.97 | 0.0983 | -11 | 8.65 | 8.23 | 6.45 | 13.6 | -1.5
COc1cc(C)c(CN2CCC3(CC2)C(C(=O)O)CC(=O)N3C)cc1C (configuration not stated) | -0.465 | 16 | -9.44 | 6.22 | 0.682 | 6.77 | 10.3 | 22.7 | 3.83 | 18.5 | -3.84
Cn1ccc(CN2CCC(CCc3ccc(O)cc3)CC2)cc1=O | -1.04 | 6.33 | 43.4 | 0.347 | 3.38 | -1.07 | 1.89 | 10.3 | 0 | -17.7 | -10.1
CCc1nc(CN(C)CC2CCN(CCO)CC2)no1 | 0.69 | 2.7 | -8.99 | 9.52 | 6.56 | 10 | -1.55 | -14.8 | 2.65 | 9.76 | -0.692
O=C(Cn1cccnc1=O)NC(Cc1ccsc1)c1ccccn1 (configuration not stated) | -10 | 14.9 | 0.845 | 8.55 | 1.98 | 0.232 | 5.3 | 2.88 | 5.38 | 9.09 | -19.6
Cc1nnc(NC(=O)CN(C)CC2CCCN2c2cccnn2)s1 (configuration not stated) | -6.6 | -2.7 | -10.9 | 17.7 | -1.56 | -1.67 | 17.3 | 17.7 | 5.94 | 1.22 | 0.656
O=C1CN(Cc2nnc(-c3ccccc3Br)o2)CCN1 | -1.52 | 9.72 | 0.225 | -0.91 | 2.43 | 2.65 | 25.1 | -21.9 | 1.05 | 7.69 | -3.03
O=C(c1cnccn1)N1CCOCC2(CCN(C3CCOCC3)C2)C1 (configuration not stated) | -3.59 | 25.3 | -6.88 | -0.346 | 3.54 | -0.528 | 19.4 | -1.42 | 8.47 | 15.4 | -9.96
O=C(NCC1CCN(C(=O)c2ccoc2)CC1)c1ccccc1Br | -6.61 | 5.48 | 3.13 | -5.78 | -4.7 | -0.455 | 15.6 | -0.0227 | 3.23 | 5 | -4.05
Cn1cccc1CNC(=O)N(CCO)C1CCCc2ccccc21 (configuration not stated) | -4.61 | -5.26 | -1.52 | 0.538 | 3.8 | -14.2 | 2.01 | 1.76 | 2.13 | 0 | -9.55
COc1ccccc1OCCC(=O)N1CCCC1Cn1cc(C)cn1 (configuration not stated) | -4.84 | 13 | 5.75 | 5.19 | 1.86 | 3.16 | 0.0808 | 7.77 | 7.62 | 18.8 | -6.89
COCC(=O)N1CCC(c2nc3ccc(-c4ccccc4)cn3n2)CC1 | 1.49 | -153 | 4.81 | 3.2 | -1.19 | 4.79 | 13.4 | 15.6 | 0 | 3.7 | -1.08
Cc1ccc(NC2CCN(C(=O)CN(C)C3CC3)CC2)nn1 | -4.6 | -6.33 | -0.261 | 16.3 | -3.79 | 0.645 | 6.69 | -12.3 | 4.17 | 7.59 | -6.68
CCC(C)(NCC(=O)N(c1ccccc1)C(C)C)c1nc(C)cs1 (configuration not stated) | 1.71 | 8.11 | -12.9 | 3.16 | 1.27 | 7.2 | 7.3 | -1.37 | 4.3 | 13.6 | -8.52
Cc1[nH]ncc1C(=O)N1CCCC(c2cc(C(F)(F)F)[nH]n2)C1 (configuration not stated) | -6.98 | 8.11 | -26.4 | 5.54 | -6.59 | -3.51 | 2.69 | 14.8 | 2.97 | 6.1 | 3.81
Cc1nn(C)cc1C(=O)Nc1cccc(CN2CCC(CO)CC2)c1 | -3.16 | 18.4 | -4.72 | -21.7 | 3.41 | 26 | 8.53 | 28.8 | 1.06 | 15.6 | -7.09
